PubChem BioAssay (NCATS)
“And” between values parts separate entries of the source, which are not always exact repeats. Identical values can stand only once. Records with an inconclusive call do not appear. The source made the active and inactive calls. Unless noted, calls come from the whole dose curve; as a rule, active = well fitted curve in the direction sought with a large enough effect; inconclusive = small, poorly fitted or top-dose-only effect, or another doubt; inactive = no such curve, though single readings can be large; an effect the other way counts as inactive or inconclusive.

Columns and labels:
[1] = Cell Viability - Mesenchymal (AID 546); conditions: mesenchymal cells viability, qHTS; activity change, negative = cytotoxicity: at 91.7 µM (top of the series);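 note: cells exposed to compound for 40 hours before reading; 0% = DMSO only and -100% = 100 µM tamoxifen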
Method in brief: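 Human kidney mesenchymal cells from normal renal glomeruli, 1000 cells/well, rested 5 hr at 37 °C, then treated 40 hr at 37 °C in complete medium. Cellular ATP read by CellTiter-Glo luminescence; AC50 from Hill-equation fits.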

[2] = Cell Viability - LYMP2-025 (AID 976); conditions: LYMP2-025 lymphoblastoid cell viability; series mostly up to 92.2 µM; note: potency is the fitted concentration of half-maximal effect;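 for activity change, negative = cytotoxicity: plate controls were DMSO only for no effect and tetraoctylammonium bromide control for full effect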
Method in brief: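 Seed 2500 LYMP2-025 cells/well; 5 hr at 37 C; add compound; 24 hr at 37 C; add CellTiter-Glo; 30 min RT; read luminescence. AC50 from Hill-modelled concentration-response.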

[3] = Cell Viability - LYMP2-022 (AID 987); conditions: LYMP2-022 lymphoblastoid cell viability; series mostly up to 92.2 µM; note: nearly all actives have a fitted effect of over 55% in size; note: potency is the fitted concentration of half-maximal effect
Method in brief: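 qHTS: human lymphoblastoid cells 2500/well; 5 hr 37 C; cpd added; 24 hr 37 C; CellTiter-Glo, 30 min RT; luminescence. AC50 via Hill fit; tetraoctylammonium bromide positive ctrl.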

[4] = Cell Viability - LYMP2-026 (AID 989); conditions: LYMP2-026 lymphoblastoid cell viability, qHTS; series mostly up to 92.2 µM; note: nearly all actives have a fitted effect of over 50% in size; note: potency is the fitted concentration of half-maximal effect
Method in brief: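 Luminescent ATP signal (CellTiter-Glo, 30 min room temperature) measures viable lymphoblastoid cells after 24 hr compound treatment at 37 C. Decreased ATP reflects acute toxicity; AC50 values come from Hill-equation modeling.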

[5] = qHTS assay for small molecule antagonists of retinoid X receptor alpha signaling (AID 588546; active = well fitted inhibition curve with a large enough effect in the signal ratio, with a control signal flat, not every such curve was filed as active; the % refers to the signal ratio;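 note: cells stimulated with 9-cis-retinoic acid as agonist; % is set by controls: 0 for no effect and ±100 for the full control effect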); conditions: HEK293T RXRa-UAS-bla, beta-lactamase ratio, antagonist mode; measured here: W530 green channel, cytotoxicity proxy
Method in brief: (§1)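 Beta-lactamase reporter inhibition, read as CCF4 fluorescence ratio (ex 405, em 460/530 nm) after 2 h at RT. HEK293T UAS-bla cells, 2500/well, were stimulated with 9-cis-RA at 500 or 100 nM final alongside test compound for 18 h at 37 C.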

[6] = target: Retinoic acid receptor RXR-alpha (Homo sapiens) (UniProt P19793); experiment: as above; conditions: HEK293T RXRa-UAS-bla, beta-lactamase ratio, antagonist mode
Method in brief: as §1

[7] = qHTS assay for environmental chemicals that activate the Aryl hydrocarbon Receptor (AhR) signaling pathway (AID 651777); conditions: 1A2-DRE human hepatoma cells, luciferase, 24 h; activation: stronger effect = higher value; note: nearly all actives have a fitted effect of over 15% in size; note: potency is the fitted concentration of half-maximal effect; for activation: % of control where 0% means no effect
Method in brief: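 Quantitative HTS in stably transfected human liver-derived cells whose luciferase gene sits downstream of the CYP1A2 promoter and dioxin response element. After 24 hr exposure at 37 C, One-Glo luminescence was measured.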

[8] = Cell Viability - BJ (AID 421; calls by dose curve;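 note: potency is the fitted concentration of half-maximal effect; cells exposed to compound for 40 hours at 37 °C before readout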); conditions: BJ fibroblast viability, qHTS
Method in brief: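 Cytotoxicity as drop in intracellular ATP (CellTiter-Glo, 20 min RT) after 40 hr compound exposure of BJ fibroblasts at 37 °C. Titrations scaled between DMSO and 100 uM tamoxifen, Hill-fitted for AC50.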

[9] = Cell Viability - HepG2 (AID 433; calls by dose curve;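 note: potency is the fitted concentration of half-maximal effect; potency for ATP loss meaning cytotoxicity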); conditions: qHTS
Method in brief: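 Read-out is luciferase-based quantitation of cellular ATP as a measure of viable HepG2 cells after 40 h treatment at 37 °C. Signal decrease is scaled between DMSO-only and 100 uM tamoxifen controls, with AC50 fitted by the Hill equation.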

[10] = Cell Viability - LYMP1-003 - Assay at 40 hr (AID 964); conditions: LYMP1-003 lymphoblastoid viability; series mostly up to 92.2 µM; note: nearly all actives have a fitted effect of over 60% in size; note: potency is the fitted concentration of half-maximal effect
Method in brief: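 Cells were seeded at 2500 per well and incubated 5 hr at 37 C. Compounds were added across a concentration series and left 40 hr at 37 C. CellTiter-Glo was added for 30 min at room temperature before luminescence reading.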

[11] = Cell Viability - LYMP2-004 (AID 966); conditions: LYMP2-004 lymphoblastoid cell viability, qHTS; series mostly up to 92.2 µM; note: nearly all actives have a fitted effect of over 65% in size; note: potency is the fitted concentration of half-maximal effect;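 for activity change, negative = cytotoxicity: plate controls were DMSO only for no effect and tetraoctylammonium bromide control for full effect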
Method in brief: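 Cells seeded 2500/well, rested 5 hr at 37 C, dosed across a concentration series, incubated 24 hr at 37 C, then CellTiter-Glo added for 30 min at room temperature and luminescence read. Hill fitting gave AC50.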

[12] = Cell Viability - LYMP2-002 (AID 977); conditions: LYMP2-002 lymphoblastoid cell viability, qHTS; series mostly up to 92.2 µM;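 note: compound exposure lasted 24 h at 37 °C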; note: potency is the fitted concentration of half-maximal effect
Method in brief: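 Human lymphoblastoid LYMP2-002 cells, 2500 per well, exposed to compounds for 24 h at 37 C in complete medium; viability read as intracellular ATP by CellTiter-Glo luminescence, AC50 from Hill fits.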

[13] = Cell Viability - LYMP2-008 (AID 980); conditions: LYMP2-008 lymphoblastoid cell viability, qHTS; series mostly up to 92.2 µM; note: nearly all actives have a fitted effect of over 60% in size; note: potency is the fitted concentration of half-maximal effect; for activity change, negative = cytotoxicity: % is set by controls: 0 for no effect and ±100 for the full control effect
Method in brief: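 qHTS, human lymphoblastoid line, 2500 cells/well; 5 hr preincubation, 24 hr compound, 37 C. CellTiter-Glo ATP luminescence. AC50 via Hill equation. Tetraoctylammonium bromide positive control.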

[14] = Cell Viability - LYMP2-014 (AID 983); conditions: LYMP2-014 lymphoblastoid cells, viability qHTS; series mostly up to 92.2 µM; note: nearly all actives have a fitted effect of over 50% in size; note: potency is the fitted concentration of half-maximal effect;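 for activity change, negative = cytotoxicity: plate controls were DMSO only for no effect and 92 µM tetraoctylammonium bromide for full effect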
Method in brief: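 Luminescent ATP signal (CellTiter-Glo, 30 min at room temperature) serves as the viability read-out after 24 hr compound exposure at 37 C. Cells were seeded at 2500 per well and settled 5 hr beforehand.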

[15] = Cell Viability - LYMP2-016 (AID 984); conditions: LYMP2-016 lymphoblastoid cell viability, qHTS; series mostly up to 92.2 µM; note: nearly all actives have a fitted effect of over 55% in size; note: potency is the fitted concentration of half-maximal effect; for activity change, negative = cytotoxicity: % is set by controls: 0 for no effect and ±100 for the full control effect
Method in brief: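 Cells were seeded at 2500 per well and rested 5 hr before a 24 hr compound exposure at 37 C. Viability was then gauged as cellular ATP by luciferase luminescence, with AC50 values fitted to the Hill equation.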

[16] = Cell Viability - LYMP2-018 (AID 985); conditions: LYMP2-018 lymphoblastoid cells, viability (qHTS); series mostly up to 92.2 µM; note: nearly all actives have a fitted effect of over 50% in size; note: potency is the fitted concentration of half-maximal effect;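 for activity change, negative = cytotoxicity: plate controls were DMSO only for no effect and tetraoctylammonium bromide at 92 µM for full effect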
Method in brief: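 Luminescent ATP signal (CellTiter-Glo, read after 30 min at room temperature) reports viable cells after 24 hr compound treatment at 37 C. Concentration-response data were fitted to the standard Hill equation for AC50.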

[17] = Cell Viability - LYMP1-002 - Assay at 40 hr (AID 994); conditions: LYMP1-002 lymphoblastoid cell viability; series mostly up to 92.2 µM; note: nearly all actives have a fitted effect of over 60% in size; note: potency is the fitted concentration of half-maximal effect
Method in brief: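 Luminescent ATP signal served as the viability readout, with decreases taken as toxicity. Cells were treated with compounds across a concentration range for 40 hours at 37 C, and AC50 values came from standard Hill modeling.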

[18] = qHTS assay for cell viability of HEK293 cells (AID 743288); conditions: ATP luminescence (CellTiter-Glo), 18 h; max response: stronger effect = lower value; note: nearly all actives have a fitted effect of over 50% in size; note: potency is the fitted concentration of half-maximal effect; for max response: % is set by controls: 0 for no effect and ±100 for the full control effect
Method in brief: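 HEK293 parental, 2,000 cells/well; ≥5 h pre-incubation 37 C; pintool compound addition; 18 h, 37 C; CellTiter-Glo 30 min RT; luminescence read.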

[19] = Cell Viability - LYMP2-021 (AID 974); conditions: LYMP2-021 lymphoblastoid cells viability; series mostly up to 92.2 µM;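 note: compound exposure lasts 24 hours at 37 °C; nearly all actives have a fitted effect of over 55% in size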; note: potency is the fitted concentration of half-maximal effect
Method in brief: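 Plate 2500 lymphoblastoid cells per well and incubate 5 hr at 37 C. Add compounds over a concentration range and incubate 24 hr at 37 C. Add CellTiter-Glo, wait 30 min at room temperature, read luminescence.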

[20] = Cell Viability - LYMP2-020 (AID 986); conditions: series mostly up to 92.2 µM; note: nearly all actives have a fitted effect of over 55% in size; note: potency is the fitted concentration of half-maximal effect
Method in brief: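 Luminescent ATP signal (CellTiter-Glo, 30 min at room temperature) is the read-out after 24 h compound treatment of lymphoblastoid cells at 37 C. AC50 values come from Hill-equation fits across concentrations.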

Chain of Retinoic acid receptor RXR-alpha (Homo sapiens) (P19793 whole entry, looked up): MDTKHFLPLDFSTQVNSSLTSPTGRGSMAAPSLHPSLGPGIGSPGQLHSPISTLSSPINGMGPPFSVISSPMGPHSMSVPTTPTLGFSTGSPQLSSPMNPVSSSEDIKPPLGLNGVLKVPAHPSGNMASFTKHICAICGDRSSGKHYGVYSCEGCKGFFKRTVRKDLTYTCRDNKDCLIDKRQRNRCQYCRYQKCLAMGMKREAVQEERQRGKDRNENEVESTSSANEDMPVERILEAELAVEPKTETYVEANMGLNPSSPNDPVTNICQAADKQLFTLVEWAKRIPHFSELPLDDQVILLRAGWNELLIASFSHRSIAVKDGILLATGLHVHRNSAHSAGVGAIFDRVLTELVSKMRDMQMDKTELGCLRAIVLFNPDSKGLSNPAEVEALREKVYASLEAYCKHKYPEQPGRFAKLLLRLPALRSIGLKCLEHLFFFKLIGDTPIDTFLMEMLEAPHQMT

CCN(CC)c1ccc(N)cc1
active: Potency [3] 39.8 µM | Potency [7] 44.7 µM
inactive: Potency [1] | Potency [2] | Potency [4] | max response [6] -16.2%
9.43%: max response [5]

Clc1nc2ccccc2nc1Cl
-14.8%: max response [5]
inactive: Potency [8] > 92 µM | Potency [9] > 92 µM | Potency [1] | Potency [10] | Potency [11] | Potency [2] | Potency [12] | Potency [13] | Potency [14] | Potency [15] | Potency [16] | Potency [4] | Potency [17] | max response [6] 31% | activation [7] 0.0222% | max response [18] -15.1%

Oc1cc2c(cc1O)[C@H]1c3ccc(O)c(O)c3OC[C@@]1(O)C2
active: Potency [10] 39.8 µM | Potency [11] 31.6 µM | Potency [19] 31.6 µM | Potency [2] 50.1 µM | Potency [12] 39.8 µM | Potency [13] 39.8 µM | Potency [14] 39.8 µM | Potency [15] 39.8 µM | Potency [16] 31.6 µM | Potency [20] 39.8 µM | Potency [3] 31.6 µM | Potency [4] 39.8 µM | Potency [17] 50.1 µM
inactive: max response [6] -15.2% | activation [7] -1.85% | max response [18] -28.5%
-1.27%: max response [5]

Cc1c(C(=O)O)c(O)cc2c1C(=O)c1c(O)c([C@H]3O[C@H](CO)[C@@H](O)[C@H](O)[C@H]3O)c(O)c(O)c1C2=O
-15.8%: max response [5]
inactive: Potency [12] | Potency [20] | max response [6] 21% | activation [7] -4.11%

C=CC(=O)OCCCCCCOC(=O)C=C
active: Potency [10] 39.8 µM | Potency [11] 39.8 µM | Potency [19] 39.8 µM | Potency [2] 50.1 µM | Potency [12] 50.1 µM | Potency [13] 50.1 µM | Potency [14] 50.1 µM | Potency [15] 39.8 µM | Potency [16] 39.8 µM | Potency [20] 39.8 µM | Potency [3] 39.8 µM | Potency [4] 39.8 µM | Potency [17] 39.8 µM
inactive: Potency [9] > 92 µM | max response [6] -43.4% and 3.26% | activation [7] -0.448% and 0.963% | max response [18] -28.7% and -17.5%
3.39% and -7.34%: max response [5]

c1ccc(Nc2cccc3ccccc23)cc1
1.85%: max response [5]
inactive: Potency [8] > 92 µM | Potency [9] > 92 µM | Potency [1] | Potency [10] | Potency [11] | Potency [19] | Potency [2] | Potency [12] | Potency [13] | Potency [14] | Potency [15] | Potency [16] | Potency [20] | Potency [3] | Potency [4] | Potency [17] | max response [6] -23.3% | max response [18] -6.95% and -18%

Oc1cc(Cl)cc(Cl)c1Cl
inactive: Potency [8] > 92 µM | Potency [9] > 92 µM | Potency [1] | Potency [10] | Potency [11] | Potency [2] | Potency [12] | Potency [13] | Potency [14] | Potency [15] | Potency [16] | Potency [3] | Potency [4] | Potency [17] | activation [7] 2.22% | max response [18] -4.35%

Nc1ccc(N)c(Cl)c1
4.58%: max response [5]
inactive: Potency [8] > 92 µM | Potency [9] > 92 µM | Potency [1] | Potency [11] | Potency [19] | Potency [12] | Potency [13] | Potency [14] | Potency [15] | Potency [16] | Potency [20] | Potency [4] | max response [6] 9.54% | max response [18] -4.85%
active: Potency [10] 39.8 µM | Potency [3] 39.8 µM

CC(=O)CC(=O)Nc1ccccc1
10.1% and 20.6%: max response [5]
inactive: Potency [8] > 92 µM | Potency [9] > 92 µM | Potency [1] | Potency [10] | Potency [11] | Potency [19] | Potency [2] | Potency [12] | Potency [13] | Potency [14] | Potency [15] | Potency [16] | Potency [20] | Potency [3] | Potency [4] | Potency [17] | max response [6] -1.7% and -15.3% | activation [7] 1.24% and 1.64% | max response [18] 2.12% and -0.894%

CN(C)c1ccc(C(=N)c2ccc(N(C)C)cc2)cc1
inactive: activation [7] 13.1%
active: Potency [9] 57 µM | Potency [14] 39.8 µM | Potency [16] 39.8 µM | Potency [20] 39.8 µM | Potency [3] 25.1 µM

O=[N+]([O-])c1cc(Cl)c(Cl)c(Cl)c1Cl
11.9%: max response [5]
inactive: Potency [8] > 92 µM | Potency [9] > 92 µM | Potency [1] | Potency [2] | Potency [12] | Potency [15] | Potency [4] | Potency [17] | max response [6] -21.8% | activation [7] -0.451% | max response [18] -2.48%

NC(=O)Nc1nc2ccccc2[nH]1
-1.95%: max response [5]
inactive: Potency [8] > 92 µM | Potency [9] > 92 µM | Potency [1] | Potency [10] | Potency [11] | Potency [19] | Potency [2] | Potency [12] | Potency [13] | Potency [14] | Potency [15] | Potency [16] | Potency [20] | Potency [3] | Potency [4] | Potency [17] | max response [6] 1.58% | activation [7] 5.33% | max response [18] -5.65%

O=Nc1ccc(Nc2ccccc2)cc1
inactive: Potency [9] > 92 µM | Potency [1]
active: Potency [18] 39.8 µM and 20 µM

CCCCC(CC)COP(=O)(OCC(CC)CCCC)OCC(CC)CCCC (centres undefined)
-7.24%: max response [5]
inactive: Potency [8] > 92 µM | Potency [9] > 92 µM | Potency [1] | Potency [10] | Potency [11] | Potency [19] | Potency [2] | Potency [12] | Potency [13] | Potency [14] | Potency [15] | Potency [16] | Potency [20] | Potency [3] | Potency [4] | Potency [17] | max response [6] -4.08% | activation [7] -1.66% | max response [18] -14.3%

Cc1cc2nc(N)sc2cc1C
inactive: Potency [8] > 92 µM | Potency [10] | Potency [11] | Potency [19] | Potency [2] | Potency [12] | Potency [13] | Potency [14] | Potency [15] | Potency [16] | Potency [20] | Potency [3] | Potency [4] | Potency [17] | max response [6] 9.41% | max response [18] -12.3%
0.388%: max response [5]
